Results reported in PubChem BioAssay AID463173 (ICCB-Longwood Screening Facility, Harvard Medical School, 2010).
Screen size: about 52,000 compounds; about 4,300 (8.3%) were called active. Rule as the data show it: active = survival mostly below about 52% (no sharp cut-off); inactive = mostly above about 56%. For the sample, actives were picked, then their nearest neighbours and some compounds at random.

Tested on: DeltatarO mutant
Experiment: S. aureus survival, RN4220 and DeltatarO strains – OD600, teichoic acid synthesis inhibitors, primary screen (AID 463173)
Conditions: S. aureus RN4220 wild type/DeltatarO growth, OD600, 18 h, hits give low values, screened at 18.75 µg/mL (by protocol)

Row | SMILES | survival
1 | COC(=O)c1ccc([C@@H]2Nc3c(C)cc(C)cc3[C@@H]3C=CC[C@@H]32)cc1 | 51% (active)
2 | CCOC(=O)N1CCC(NC(=O)c2ccc3c(c2)N(Cc2ccccc2C)C(=O)c2ccccc2S3=O)CC1 (centres undefined) | 53% (inactive)
3 | COc1cccc(C(=O)NCC(c2ccc(N(C)C)cc2)N2CCc3ccccc32)c1 (centres undefined) | 144% (inactive)
4 | Fc1ccc(CNc2nc3c(-c4ccc(F)cc4)nnn3c3ccccc23)cc1 | 105% (inactive)
5 | COc1cc(NC(=O)c2noc3c2CC(C(C)(C)C)CC3)cc(OC)c1OC (centres undefined) | 40% (active)
6 | CCc1cccc(NC(=O)c2cc3c(=O)[nH]c4ccccc4c3n2C)c1 | 89% (inactive)
7 | Cc1ccc(NC(=O)c2c(C(=O)Nc3ccccc3)sc3nc(C)cc(=O)n23)cc1 | 59% (inactive)
8 | COc1ccc(OC)c(-c2cc(C(=O)Nc3cccc(Cl)c3C)no2)c1 | 2% (active)
9 | Cc1ccc(NC(=O)CSc2nc(=O)n(Cc3ccncc3)c3c2CCC3)cc1Cl | 80% (inactive)
10 | CCC1CN(C(=O)NCc2cccc(OC)c2)c2cc(Cl)ccc2O1 (centres undefined) | 43% (active)
11 | CCc1sc(Nc2cccc(Cl)c2)nc1-c1cc2cccc(OC)c2oc1=O | 90% (inactive)
12 | COCCNS(=O)(=O)c1ccc(S(=O)(=O)N2CCCCC2)cc1 | 103% (inactive)
13 | Cc1ccccc1Cn1c(SCc2ccc(C(=O)NCCc3ccccc3)cc2)nc2ccncc21 | 82% (inactive)
14 | O=C(Nc1cccs1)Nc1ccc(F)cc1F | 83% (inactive)
15 | CC(C)(C)NC(=O)CCSc1nc(-c2ccc3c(c2)OCO3)cc(C(F)(F)F)n1 | 15% (active)
16 | Cc1ccccc1NC(=O)N1CCCC(c2nc(-c3ccc(F)cc3)no2)C1 (centres undefined) | 93% (inactive)
17 | Cc1ccc(-c2noc(-c3ccc(N4CCC(C)CC4)c([N+](=O)[O-])c3)n2)cc1 | 85% (inactive)
18 | O=C1c2[nH]nc(-c3ccc(Br)cc3)c2C(c2cccc(O)c2)N1c1ccc(Cl)cc1 (centres undefined) | -10% (active)
19 | Cc1ccc(-c2c(CN3CCN(c4cc(C)ccc4C)CC3)csc2C)cc1 | 126% (inactive)
20 | CCOc1ccccc1CN(CCc1ccc2c(c1)OCO2)Cc1cc(OC)c(OC)cc1OC | 56% (inactive)
21 | CCN(CC)C(=O)Cn1cc(SCC(=O)Nc2ccccc2F)c2ccccc21 | 103% (inactive)
22 | COc1ccc(CNC(=O)c2cc(-c3ccc(OC)cc3)on2)cc1 | 210% (inactive)
23 | CCOC(=O)c1cc(-c2ccccc2)n(CC(=O)NCc2ccccc2OC)c1C | 101% (inactive)

Row | SMILES | survival
24 | COc1cccc(Cc2nc3ccccc3nc2SCC(=O)Nc2cc(OC)ccc2OC)c1 | 47% (active)
25 | COc1ccccc1CNC(=O)c1ccc(CSc2nc3ccncc3n2Cc2ccccc2C)cc1 | 74% (inactive)
26 | CCc1ccc(NC(=O)[C@H](Cc2ccccc2)N2Cc3ccccc3C2=O)cc1 | 88% (inactive)
27 | COc1cc(Cl)c(C)cc1NC(=O)CC(c1ccc(F)cc1)N1Cc2ccccc2C1=O (centres undefined) | 0% (active)
28 | COCCCNC(=O)c1sc2nc3n(c(=O)c2c1C)CCC3 | 91% (inactive)
29 | Cc1cccc(C)c1OCc1cc(=O)n2c3c(sc2n1)CCCC3 | -17% (active)
30 | CC(=O)OC(COCc1ccccc1)Cn1cnc2ccccc21 (centres undefined) | 69% (inactive)
31 | COc1ccc(-c2noc(CCC(=O)NCc3ccc(C)cc3)n2)cc1 | 103% (inactive)
32 | Cc1ccc(C(=O)Nc2cccc(OCc3cc(=O)n4c5c(sc4n3)CCCC5)c2)cc1 | 118% (inactive)
33 | COc1cc(-c2nc3cnccn3c2Nc2ccc(C(C)C)cc2)ccc1O | 66% (inactive)
34 | CCOc1ccc(-n2c(SCC(=O)Nc3cc(C)ccc3C)nc3c([nH]c4ccccc43)c2=O)cc1 | 75% (inactive)
35 | CN(C)C(=O)c1ccc(S(=O)(=O)NCc2ccccc2Cl)s1 | 94% (inactive)
36 | CCOCCCNC(=O)c1c(NC(=O)c2cc(=O)c3ccccc3o2)sc2c1CCC2 | 48% (inactive)
37 | O=C(Nc1ccc(O)c(-c2nc3ccccc3o2)c1)c1cccs1 | 75% (inactive)
38 | CCCCSc1ncc(C(=O)OCC)c(N)n1 | 78% (active)
39 | O=C(C1CCCCC1)N1CCN(c2ncnc3c2cnn3-c2ccccc2)CC1 | 101% (inactive)
40 | O=C(NCCCN1CCCCC1)c1cc(Sc2ccc(Cl)cc2)nc2ccccc12 | 17% (active)
41 | Cc1cc(OC(C)C(=O)N(Cc2ccco2)Cc2ccccc2F)cc(C)c1Cl (centres undefined) | 81% (inactive)
42 | COc1ccc(C)cc1NC(=O)C(Cc1ccccc1)NS(=O)(=O)c1cccs1 (centres undefined) | 84% (inactive)
43 | COc1ccc(CNC(=O)C2CCN(S(=O)(=O)N3CCC(C)CC3)CC2)c(OC)c1 | 89% (inactive)
44 | COc1ccc(-n2ccnc(NCc3ccc(C)cc3)c2=O)cc1OC | 94% (inactive)
45 | CCC1=C(c2ccc(C)cc2)S(=O)(=O)N=C1N1CCC(C(=O)Nc2ccccc2C(=O)OC)CC1 | 89% (inactive)
46 | COc1ccc(CNC2CCCC2)cc1 | 79% (inactive)

Row | SMILES | survival
47 | CCOC(=O)c1sc(=S)n(C)c1C | 88% (inactive)
48 | Cn1cc(-c2cc3n(n2)CCC(=O)N3CCCC(=O)NCc2ccccc2Cl)c2ccccc21 | 109% (inactive)
49 | COc1cc(C2CC(=O)N(c3ccccc3)C3=C2C(=O)OC3)cc(OC)c1OC (centres undefined) | 72% (inactive)
50 | COc1cccc(-c2nc3c(C#N)c[nH]n3c2NC2CCCC2)c1OC | 64% (active)
51 | CCc1ccc(NC(=O)CCn2c(=O)c3cccn3c3ccccc32)cc1 | 48% (inactive)
52 | CC1CCN(C(=O)c2cccc(Cl)c2)CC1 | 93% (inactive)
53 | COc1ccc(CNS(=O)(=O)c2ccc3c(c2)C(C)(C)C(=O)N3C)cc1OC | 76% (inactive)
54 | Cc1ccc(-n2ncc(C(=O)N3CCN(c4cccc(C)c4C)CC3)c2C2CCNCC2)c(C)c1 | 83% (inactive)
55 | Cc1cc(C)c(S(=O)(=O)N2CCC(n3c(C(F)(F)F)nc4cccnc43)CC2)c(C)c1 | 79% (inactive)
56 | Cc1ccc(-n2c(=O)c3c(cnn3C)n(CC(=O)Nc3c(C)cccc3C)c2=O)cc1 | 85% (inactive)
57 | O=C(CCN1C(=O)CSC1=O)Nc1ccccc1 | 114% (inactive)
58 | COc1ccc(-c2cc(=O)oc3c4c(ccc23)OCN(Cc2cccc(OC)c2)C4)cc1 | 38% (active)
59 | O=C(c1ccc(CS(=O)c2ccccc2Cl)o1)N1CCN(c2ccccc2F)CC1 (centres undefined) | 84% (inactive)
60 | Cc1[nH]c2c(C)cccc2c1CCNC(=O)c1cc2ccccc2oc1=O | 86% (inactive)
61 | CCc1c(C)c(C#N)c2nc3ccccc3n2c1Nc1cccc(C(F)(F)F)c1 | 39% (active)
62 | CCN1C(C(=O)c2ccccc2)=C(OC(=O)COc2ccc(C)cc2)c2ccccc2S1(=O)=O | 79% (inactive)
63 | Cc1ccccc1S(=O)Cc1ccc(C(=O)NCc2ccccc2Cl)o1 (centres undefined) | 73% (inactive)
64 | CCc1ccc(NS(=O)(=O)c2ccc3[nH]cc(C(=O)NC4CCCC4)c(=O)c3c2)cc1 | 8% (active)
65 | CN(C)S(=O)(=O)c1ccc(C(=O)NCCSc2c(-c3ccc(Cl)cc3)[nH]c3ccccc23)cc1 | 67% (inactive)
66 | COc1ccc(Br)cc1CNC(=O)c1cnc2sc(N3CCCC3)nn2c1=O | 98% (inactive)
67 | CC(CNC(=O)CCCn1c(=O)c2cccn2c2ccccc21)c1ccccc1 (centres undefined) | 47% (inactive)
68 | Cc1ccc2nc(N(Cc3cccnc3)C(=O)c3cccs3)sc2c1 | 71% (inactive)
69 | CCc1ccc(CNC(=O)c2cccc(-n3cnc4cccnc43)c2C)cc1 | 88% (inactive)

Row | SMILES | survival
70 | Cc1ccc(NS(=O)(=O)c2ccc3c(c2)CCCN3C(=O)C2CCC2)c(C)c1 | 85% (inactive)
71 | CCOC(=O)C1CCN(C(=O)c2ccccc2N(C)S(C)(=O)=O)CC1 | 107% (inactive)
72 | Cc1cc2c(cc1S(=O)(=O)Nc1cccc(C#N)c1)OCC(=O)N2 | 93% (inactive)
73 | Cc1cccc(CCNC(=O)c2sc3nc4n(c(=O)c3c2C)CCCC4)c1 | 85% (inactive)
74 | COc1ccc(Nc2nc3ccc(Cl)cc3n3nnnc23)cc1OC | 102% (inactive)
75 | COc1ccc2[nH]c(=O)c(CN(C(=O)Nc3ccccc3)C3CCCC3)cc2c1 | 78% (inactive)
76 | COc1ccc(NC(=O)CNC(=O)Cn2c(C)cc3ccccc3c2=O)c(OC)c1 | 62% (inactive)
77 | COc1ccc(-c2nc(CN3CCC(C(=O)NCCCN4CCN(c5ccccc5F)CC4)CC3)c(C)o2)cc1OC | 70% (inactive)
78 | Cn1cc(-c2nnc(-c3ccccc3)o2)c2ccccc21 | 94% (inactive)
79 | COc1cc(N(C(=O)Cn2nnc3ccccc32)C(C(=O)NCC2CCCO2)c2ccc(F)cc2)ccc1-n1cnnn1 (centres undefined) | 105% (inactive)
80 | CCOC(=O)CN1C(C(=O)c2ccccc2)=C(OC(=O)C(C)(C)C)c2ccccc2S1(=O)=O | 58% (inactive)
81 | COc1ccc(CNC(=O)CN2C(=O)COc3ccc(S(=O)(=O)N4CCOCC4)cc32)cc1 | 75% (inactive)
82 | CCOc1ccc(NC(=O)C2CCCN(c3nn4cc(-c5ccc(OC)cc5)nc4s3)C2)cc1 (centres undefined) | 113% (inactive)
83 | COc1ccc(C2C=C(c3ccccc3)Nc3nc(NC(=O)/C=C/c4ccccc4OC)nn32)cc1 (centres undefined) | 52% (active)
84 | COc1cc(NC(=O)Cn2cnc3sc(C)c(S(=O)(=O)N4CCC(C)CC4)c3c2=O)cc(OC)c1OC | 111% (inactive)
85 | CCCn1c(=O)c2sccc2n2c(CCCC(=O)NCc3ccccc3)nnc12 | 83% (inactive)
86 | CCOc1ccc(OCC)c(NC(=O)c2cnc3c(-c4ccccc4)c(C)nn3c2C)c1 | 91% (inactive)
87 | Cc1ccc(OCCn2nnc3sc4c(c3c2=O)CCC(C)C4)cc1 (centres undefined) | 54% (inactive)
88 | Cc1ccc2c(CNCCc3ccccc3)c(C(=O)O)n(Cc3ccccc3C)c2c1 | 6% (active)
89 | COc1ccc(CCNc2ncnc3c2c(-c2ccccc2)cn3-c2ccc(Cl)cc2)cc1OC | 97% (inactive)
